Screening results: PubChem BioAssay, several laboratories
Most compounds without a hit are left out; they make up all but 2.1% or so of the library.
IDE cell activ – activators of human insulin-degrading enzyme in cells | HEK cells, FAbeta-B cleavage, fluorescence polarization; 0% vehicle, 100% cell-free pure enzyme wells | activation, % at 5.96 µM | P14735 | 0.073% of 340,000 active;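 active = activation above the mean of all tested compounds plus 3 SD, set per screening campaign, cut at about 17% in these data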
Mot1-301 SUMO – inhibitors of SUMOylation pathway: yeast Mot1-301 growth rescue; AID 2716; S. cerevisiae Mot1-301 growth rescue, ATP luminescence, 38.5C; percent above DMSO median, 100 means doubled; 1% of 320,000 active; growth rescue, % at 18.8 µM;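 active = every valid replicate shows activation above 250% relative to neutral control wells; inactive = the rest, any valid replicate at or below 250%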;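 note: OY570 slx delta 5 strain wells were the positive control but not used for scaling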
HDAC3 inh – inhibitors of human histone deacetylase 3; inhibition, % at 8.3 µM; AID 2718; recombinant HDAC3, fluorogenic peptide/trypsin coupled, fluorescence; O15379; 0.15% of 320,000 active; in the data active = inhibition above about 26%, passing the limit was not always enough
Target sequence (O15379 whole entry, looked up): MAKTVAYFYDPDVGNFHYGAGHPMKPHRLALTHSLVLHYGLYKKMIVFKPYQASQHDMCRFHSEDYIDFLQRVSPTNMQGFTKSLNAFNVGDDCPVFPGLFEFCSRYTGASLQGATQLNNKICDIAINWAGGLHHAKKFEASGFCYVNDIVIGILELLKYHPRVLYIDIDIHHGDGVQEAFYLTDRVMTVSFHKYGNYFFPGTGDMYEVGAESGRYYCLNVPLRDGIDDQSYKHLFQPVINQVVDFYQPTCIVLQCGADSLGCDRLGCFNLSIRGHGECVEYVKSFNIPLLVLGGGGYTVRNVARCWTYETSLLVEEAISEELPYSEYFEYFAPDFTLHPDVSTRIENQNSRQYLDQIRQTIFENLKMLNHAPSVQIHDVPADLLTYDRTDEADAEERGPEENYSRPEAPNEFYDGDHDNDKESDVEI
LANA-H2B inh – blocks KSHV LANA binding to histone H2A/H2B; Q9QR71; cell-free LANA-H2A/H2B peptide, fluorescence polarization; inhibition, % (test concentration not listed); 0.6% of 320,000 active; in the data active = inhibition mostly above about 10%, no sharp cut-off; inactive = mostly below about 6.7%
IDE cell inh – cellular human IDE inhibition; P14735; HEK cells, FAbetaB cleavage, fluorescence polarization; inhibition, % at 5.59 µM; 0.41% of 320,000 active; AID 434962;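 active = percent inhibition above the average of all tested compounds plus 3 SD, set per screening campaign, cut at about 16% in these data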;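 note: IDE supplied by intact live HEK cells; FP after avidin binding of uncleaved biotin substrate so inhibition keeps polarization high; 0% = DMSO wells and 100% = 60 µM reference IDE inhibitor Ii1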
Mot1 SUMO dose – SUMO pathway inhibitors in yeast Mot1-301 growth; shares compounds with Mot1-301 SUMO; S. cerevisiae Mot1-301 galactose growth, ATP luminescence, 24 h; -100 = growth of slx-deleted rescue strain; growth activity, percent, % at 42 µM; 2,300 tested, under 10 active;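 active = Signal drops as the depositor expects, and the fitted half-maximal dose is no more than ten times the top valid tested dose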;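 note: more negative values mean stronger growth rescue toward the control strain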
* marks the source's active call; other numbers are inactive results.

What do the screens show for `O=S(=O)(NCc1ccccc1)c1ccc(S(=O)(=O)N(Cc2ccccn2)Cc2ccco2)cc1`?
IDE cell activ: 3.0; Mot1-301 SUMO: 840.9*; HDAC3 inh: -7.9; LANA-H2B inh: 2.0; IDE cell inh: -3.4; Mot1 SUMO dose: 0.1

Results for CCc1ccc(N=C2NC(=O)/C(=C/c3cc(OC)c(OC)c(OC)c3)S2)cc1 ?
IDE cell activ: 5.6; Mot1-301 SUMO: 13.5; HDAC3 inh: 5.4; LANA-H2B inh: -0.7; IDE cell inh: 5.1

What do the screens show for `CC(=O)c1ccc(N2CCC(C(=O)O)CC2)cc1`?
IDE cell activ: -2.0; Mot1-301 SUMO: inactive; HDAC3 inh: 4.5; LANA-H2B inh: -5.0; IDE cell inh: 1.9

What do the screens show for `O=C1CCCN1CCCNc1ccc2nnc(CCC(=O)N3CCN(c4ccc(F)cc4)CC3)n2n1`?
IDE cell activ: 0.9; Mot1-301 SUMO: 3.0; HDAC3 inh: -0.8; LANA-H2B inh: -2.9; IDE cell inh: 1.0

How did COc1ccc(/C=C2/SC(=O)N(NS(=O)(=O)c3ccccc3)C2=S)cc1OC do in these assays?
IDE cell activ: 1.1; Mot1-301 SUMO: 375.3*; HDAC3 inh: 1.5; LANA-H2B inh: -4.2; IDE cell inh: -0.7; Mot1 SUMO dose: -1.6

What do the screens show for `CCC(C)(C)NC(=O)C(c1ccc(C)cc1)N(CC1CCCO1)C(=O)CNC(=O)c1cccs1` (stereo not given)?
IDE cell activ: 2.6; Mot1-301 SUMO: 688.0*; HDAC3 inh: -3.1; LANA-H2B inh: -3.3; IDE cell inh: -4.5; Mot1 SUMO dose: 0.0

Results for C/C=C(/C)C(=O)OC1c2c(ccc3ccc(=O)oc23)OC(C)(C)C1OC(=O)/C(C)=C\C (stereo not given) ?
IDE cell activ: 1.3; Mot1-301 SUMO: 729.8*; HDAC3 inh: 0.4; LANA-H2B inh: 4.0; IDE cell inh: 0.0; Mot1 SUMO dose: 1.1

How did O=C(NC1CCS(=O)(=O)C1)/C(=C\c1ccc(F)cc1)NC(=O)c1ccccc1 (stereo not given) do in these assays?
IDE cell activ: 2.0; Mot1-301 SUMO: 249.4; HDAC3 inh: -6.3; LANA-H2B inh: 2.8; IDE cell inh: 1.7

How did CCC1CCCCN1C(=O)CSc1nc2c([nH]c3ccccc32)c(=O)n1C (stereo not given) do in these assays?
IDE cell activ: 2.7; Mot1-301 SUMO: 631.1*; HDAC3 inh: -0.1; LANA-H2B inh: -1.0; IDE cell inh: 0.4; Mot1 SUMO dose: 0.9

What do the screens show for `CCOC(=O)c1c(CN2CCCCC2)n(C)c2cc(Br)c(O)c(CN(C)C)c12`?
IDE cell activ: 7.1; Mot1-301 SUMO: 471.6*; HDAC3 inh: 5.4; LANA-H2B inh: 3.5; IDE cell inh: 1.3; Mot1 SUMO dose: 0.4

Results for CCN(CC)c1ccc2cc(C(N)=O)c(=O)oc2c1 ?
IDE cell activ: -1.6; Mot1-301 SUMO: -13.2; HDAC3 inh: 3.7; LANA-H2B inh: 4.0; IDE cell inh: -1.1

Results for CCN(CC)C(=O)C(Oc1ccc(S(=O)(=O)N2CCCC2)cc1[N+](=O)[O-])c1ccccc1 (stereo not given) ?
IDE cell activ: 4.7; Mot1-301 SUMO: 70.7; HDAC3 inh: 2.0; LANA-H2B inh: -2.0; IDE cell inh: 0.1

Results for Cc1nn(C)c(Cl)c1CN1CCN(CC(C)C)C(CCO)C1 (stereo not given) ?
IDE cell activ: 6.4; Mot1-301 SUMO: 1.4; HDAC3 inh: -7.0; LANA-H2B inh: -1.5; IDE cell inh: -0.1

How did CCn1c(C)c(C(C)=O)c(N2CCN(c3ccc(F)cc3)CC2)nc1=S do in these assays?
IDE cell activ: 1.3; Mot1-301 SUMO: 917.2*; HDAC3 inh: 2.6; LANA-H2B inh: -1.0; IDE cell inh: 1.2; Mot1 SUMO dose: 0.0

What do the screens show for `Cc1cnc(NC(=O)CN2CCN(c3ccccc3F)CC2)s1`?
IDE cell activ: 0.3; Mot1-301 SUMO: 989.8*; HDAC3 inh: -4.8; LANA-H2B inh: -0.1; IDE cell inh: 1.7; Mot1 SUMO dose: -0.1

How did Cc1ccc(-c2csc(NC(=O)CSc3nc(C)cs3)n2)cc1 do in these assays?
IDE cell activ: -1.2; Mot1-301 SUMO: 541.2*; HDAC3 inh: 2.6; LANA-H2B inh: -1.1; IDE cell inh: 2.2; Mot1 SUMO dose: 0.1

What do the screens show for `COc1ccc(Nc2cc(NCCCO)c([N+](=O)[O-])c3nonc23)cc1`?
IDE cell activ: 1.7; Mot1-301 SUMO: 382.4*; HDAC3 inh: 0.7; LANA-H2B inh: 1.2; IDE cell inh: -2.2; Mot1 SUMO dose: 0.2

Results for O=C(O)c1cccc(S(=O)(=O)N2CCN(c3ccccn3)CC2)c1 ?
IDE cell activ: 1.5; Mot1-301 SUMO: -8.4; HDAC3 inh: 0.9; LANA-H2B inh: 11.2

Results for O=C(Nc1ccccc1)C1CCCN(C(=O)c2ccc(F)cc2)C1 (stereo not given) ?
IDE cell activ: 2.9; Mot1-301 SUMO: -9.2; HDAC3 inh: 5.5; LANA-H2B inh: -28.3; IDE cell inh: -2.6

What do the screens show for `O=C(Cn1c(=O)c2sccc2n(Cc2ccc([N+](=O)[O-])cc2)c1=O)NCCc1ccccc1`?
IDE cell activ: 3.0; Mot1-301 SUMO: 1.8; HDAC3 inh: 2.8; LANA-H2B inh: -3.2; IDE cell inh: 4.1

Results for Cc1cccc(NC(=O)CN(C)C(=O)/C=C/c2ccccc2)c1C ?
IDE cell activ: 1.4

What do the screens show for `COc1cccc(CN(C)C(=O)C23CC4CC(CC(C4)C2)C3)c1`?
IDE cell activ: 1.6; Mot1-301 SUMO: -6.6; HDAC3 inh: 10.9; LANA-H2B inh: 1.8; IDE cell inh: -3.8

Results for COC(=O)c1ccc(NC(=O)Nc2ccc(OC)cc2)cc1 ?
IDE cell activ: 4.8; Mot1-301 SUMO: 9.2; HDAC3 inh: -3.3; LANA-H2B inh: 1.1; IDE cell inh: 1.4

What do the screens show for `O=C(NC(=S)Nc1ccccc1N1CCCC1)c1ccc([N+](=O)[O-])cc1`?
IDE cell activ: -5.3; Mot1-301 SUMO: 407.0*; HDAC3 inh: 5.8; LANA-H2B inh: -0.2; IDE cell inh: 1.5; Mot1 SUMO dose: -0.1

How did O=[N+]([O-])c1cc2c(c(CSc3nnc(Nc4ccccc4)s3)c1)OCOC2 do in these assays?
IDE cell activ: 5.1; Mot1-301 SUMO: -14.7; HDAC3 inh: 7.5; LANA-H2B inh: 3.3; IDE cell inh: 6.9

How did Cc1ccc(CNC(=O)CC(C)S(=O)(=O)c2ccc3c(c2)NC(=O)CS3)o1 (stereo not given) do in these assays?
IDE cell activ: -1.8; Mot1-301 SUMO: 13.1; HDAC3 inh: -1.0; LANA-H2B inh: -0.7; IDE cell inh: -4.2

Results for CCC(CO)Oc1cc(NC(=O)c2ccc([N+](=O)[O-])cc2)c2ncn(C(C)C)c2c1 (stereo not given) ?
IDE cell activ: -0.1; Mot1-301 SUMO: 13.5; HDAC3 inh: 8.9; LANA-H2B inh: 3.1; IDE cell inh: -2.8

What do the screens show for `CN(C)S(=O)(=O)c1cccc(NC(=O)C(c2ccccc2)c2ccccc2)c1`?
IDE cell activ: -3.4; Mot1-301 SUMO: 403.9*; HDAC3 inh: 5.5; LANA-H2B inh: 12.5; IDE cell inh: 0.7; Mot1 SUMO dose: 0.1

How did CCc1nc2ccc(C(=O)N3CCN(CC)CC3)cc2nc1CC do in these assays?
IDE cell activ: 3.4; Mot1-301 SUMO: 967.2*; HDAC3 inh: 2.3; LANA-H2B inh: 4.2; IDE cell inh: 1.5; Mot1 SUMO dose: 1.0

How did Cn1c(=O)c(C(=O)NNC(=O)c2ccccc2Br)c(O)c2ccccc21 do in these assays?
IDE cell activ: 3.5; Mot1-301 SUMO: 3.7; HDAC3 inh: 7.2; LANA-H2B inh: -2.9; IDE cell inh: -2.9
